Assay outcomes as filed in PubChem.
Shown are actives, neighbours in structure and some others; about 10% of the full set was active somewhere.
HP1b binding inh = HTS for Inhibitors of HP1-beta Chromodomain Interactions with Methylated Histone Tails; Chromobox protein homolog 1 (Homo sapiens), P83916; AlphaScreen HP1-beta / biotin-H3K9me3 peptide binding; Potency, µM (highest dose often 114 µM), for inactives: at the highest dose activity change, negative = inhibition, usual class: inhibitors; 0.56% of 390,000 active; further: nearly all actives have a fitted effect of over 70% in size
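Compound inhibition of the preformed complex between 50 nM HP1-beta and 50 nM biotinylated H3K9me3 peptide was read by AlphaScreen. Buffer was PBS pH 7.4 with 0.01% Tween-20. Incubations ran 30 min at room temperature, with 10 ug/mL donor/acceptor beads.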
JMJD2A Tudor inh = qHTS Assay for Inhibitors of JMJD2A-Tudor Domain; Lysine-specific demethylase 4A (Homo sapiens), O75164; 4.4% of 390,000 active; AlphaScreen JMJD2A-Tudor / H3K4me3 peptide binding; Potency, µM (titrated, usually from 114 µM), inactives show at the top dose activity change, negative = inhibition, usual class: inhibitors; further: on the % scale 0 is the no-effect control and ±100 the full control effect; nearly all actives have a fitted effect of over 50% in size
Target sequence (O75164 whole entry, looked up, the tested form may be a part): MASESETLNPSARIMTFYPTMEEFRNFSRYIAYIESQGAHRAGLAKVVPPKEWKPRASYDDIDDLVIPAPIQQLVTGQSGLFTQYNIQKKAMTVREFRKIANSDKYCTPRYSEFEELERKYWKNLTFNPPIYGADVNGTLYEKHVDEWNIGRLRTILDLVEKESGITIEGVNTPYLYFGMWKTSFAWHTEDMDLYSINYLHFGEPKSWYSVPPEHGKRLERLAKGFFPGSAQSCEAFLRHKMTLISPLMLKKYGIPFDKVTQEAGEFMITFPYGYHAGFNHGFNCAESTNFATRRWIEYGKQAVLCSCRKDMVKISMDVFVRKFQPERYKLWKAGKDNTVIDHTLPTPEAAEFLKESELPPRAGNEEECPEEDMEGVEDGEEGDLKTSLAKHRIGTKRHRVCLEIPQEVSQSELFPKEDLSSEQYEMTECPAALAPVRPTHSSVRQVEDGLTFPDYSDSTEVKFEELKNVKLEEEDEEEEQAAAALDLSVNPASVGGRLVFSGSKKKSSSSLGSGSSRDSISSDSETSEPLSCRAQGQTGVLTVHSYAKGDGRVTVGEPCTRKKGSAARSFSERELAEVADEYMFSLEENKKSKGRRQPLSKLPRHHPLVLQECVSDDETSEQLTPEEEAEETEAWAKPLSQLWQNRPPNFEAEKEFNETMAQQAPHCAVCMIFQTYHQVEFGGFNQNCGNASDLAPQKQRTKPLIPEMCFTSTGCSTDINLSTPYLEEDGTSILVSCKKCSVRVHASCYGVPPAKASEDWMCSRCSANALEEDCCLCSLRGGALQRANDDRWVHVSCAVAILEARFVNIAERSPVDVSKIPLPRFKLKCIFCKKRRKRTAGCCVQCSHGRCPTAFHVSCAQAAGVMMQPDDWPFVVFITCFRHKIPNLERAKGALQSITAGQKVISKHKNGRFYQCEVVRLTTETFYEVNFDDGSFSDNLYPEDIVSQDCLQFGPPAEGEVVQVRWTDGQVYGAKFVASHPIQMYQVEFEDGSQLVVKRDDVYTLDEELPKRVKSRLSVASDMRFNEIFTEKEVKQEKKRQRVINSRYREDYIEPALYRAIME
BAZ2B inh = qHTS Assay for Inhibitors of BAZ2B; AlphaScreen BAZ2B-H3K14Ac peptide displacement; Potency, µM (doses to about 114 µM), for inactives: top-dose activity change, negative = inhibition, usual class: inhibitors; 4.4% of 360,000 active; further: on the % scale 0 is the no-effect control and ±100 the full control effect; nearly all actives have a fitted effect of over 60% in size
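Protein-peptide AlphaScreen: BAZ2B 50 nM, b-H3K14Ac 50 nM, 1x PBS pH 7.4 + 0.01% Tween-20. Preincubation 30 min RT; cpd 30 min RT (top 110 uM); beads 20 min RT, light-protected.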
GLS inh = qHTS for Inhibitors of Glutaminase (GLS); 0.21% of 410,000 active; Glutaminase kidney isoform, mitochondrial (Homo sapiens), O94925; Potency, µM (series often up to 45.5 µM), inactives show top-dose activity change, negative = inhibition, usual class: inhibitors; AID 624170, 2012; GLS enzymatic activity, qHTS titration; further: on the % scale 0 is the no-effect control and ±100 the full control effect
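Coupled fluorescence readout: glutamate oxidase/HRP/Amplex Red detect glutamate formed by hKGA from L-glutamine (1 mM solution added). Buffer 45 mM KH2PO4 pH 8.2, 0.02% Tween-20; reads at t0 and 30 min RT.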
G9a inh = qHTS Assay for Inhibitors of Histone Lysine Methyltransferase G9a. Histone-lysine N-methyltransferase EHMT2 (Homo sapiens), Q96KQ7. AID 504332, 2011. Potency, µM (highest dose often 102 µM), inactives show at the highest dose activity, negative = inhibition, usual class: inhibitors. G9a H3K9 monomethylation, AlphaScreen, 2 h. 8.8% of 350,000 active; further: on the % scale 0 is the no-effect control and ±100 the full control effect; nearly all actives have a fitted effect of over 75% in size
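Compounds were preincubated with 20 nM G9a for 15 min, after which biotinylated H3K9 peptide (500 nM) and SAM (20 uM) started a 2 h room-temperature reaction. Monomethylated product was quantified by antibody-based AlphaScreen chemiluminescence.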
* marks the source's active call; other numbers are inactive results; ? = inconclusive; . = no result given; ! = not confirmed by another sample; [ ] = remark or other dose. The call rests on the fitted dose curve; in most records, active means well fitted curve in the direction sought with a large enough effect; inconclusive means small, poorly fitted or top-dose-only effect, or another doubt; inactive means no such curve, though single readings can be large; an effect the other way counts as inactive or inconclusive. Potency means the concentration at half of the fitted maximal effect.

SMILES	HP1b binding inh	JMJD2A Tudor inh	BAZ2B inh	GLS inh	G9a inh
Cc1ccc(-c2csc(NS(=O)(=O)c3cccc(F)c3)n2)o1	-32%	56µM*	.	?	.
Cc1ccc2c(c1)C1(C(=O)N2)N2CCCC2C(C(=O)c2ccc3ccccc3c2)C12C(=O)Nc1ccccc12 (stereo not given)	?	50µM*	?	-10%	?
CCN(CC)S(=O)(=O)c1ccc2c(c1)nc(SC(C)C(=O)NCC1CCCO1)n2CC (stereo not given)	6%	-14%	-18%	9%	79µM*
O=C(CN1CCOc2ccccc21)NCc1ccc(Cl)cc1	28%	-18%	?	38%	50µM*
Cc1cccc(Nc2ccccc2C(=O)OCC(=O)NCc2ccco2)c1C	-15%	45µM*	50µM*	12%	-12%[0.0925 µM]
Cc1cccc(-n2c(CCc3ccccc3)nnc2SCC(=O)c2ccccc2)c1	22%	?	-13%	1%	1.8µM*
COC(=O)Nc1sc2c(c1C(=O)NCc1ccco1)CCCC2	12%	-27%	?	2%	-34%
O=C(NNC1CC(=O)N(c2ccc(F)cc2)C1=O)c1cccnc1 (stereo not given)	39%	6%	-11%	?	13µM*
CCOC(=O)CSc1n[nH]c(-c2ccco2)n1	17%	?	11%	6%	1%
CCN(C(=O)CCc1nc(-c2ccc(C)cc2)no1)c1cccc(Cl)c1	84%	40%	71%	1%	28%[59 µM]
NNc1nncc2ccccc12	.	.	.	1%[20 µM]	7.9µM*!
C/C(=N\Nc1ccc(F)cc1F)c1ccccc1O	42%	-2%	-7%	?	14µM*
Cc1ccc2c(c1)c1c(n2C)C(C(N)=O)CCC1 (stereo not given)	13%	-18%	-29%	3%	40µM*
N#Cc1ccc(OCC(=O)NNC(=S)NC(=O)C2CC2)cc1	24%	28µM*	.	4%	.
CCN(CC)c1cc2nonc2c2nonc12	48%	23%	51%	33%	9%[59 µM]
CCS(=O)(=O)N1CCc2cc(C(=O)Nc3cccc(Cl)c3C)ccc21	23%	-23%	-33%	1%	-56%[59 µM]
Cn1ccc(C(=O)OCC(=O)Nc2cccc(Cl)c2)n1	22%	-7%	-7%	13%	2%
CCOc1ncccc1C(=O)NCc1ccccc1	.	.	2%	.	-9%[59 µM]
O=C(CN1CCN(Cc2ccccc2)CC1)c1ccc(Br)cc1	44%	?	?	7%	-44%[0.501 µM]
Cc1nc2c(o1)CCc1ccccc1C2N1CCN(C)CC1 (stereo not given)	7%	89µM*!	-36%	0%	6%[59 µM]
O=C(C(=O)N1CCCc2ccccc21)N1CCCc2ccccc21	19%	-6%	-1%	-1%	12%[59 µM]
CCNc1nc(NCC)nc(N(C#N)CCOc2ccccc2)n1	13%	-17%	-3%	11%	.
Nc1c(Cl)cc(Cl)cc1C(=O)OCC(=O)NC1CC1	16%	-9%	?	3%	3%
CC1(C)CC(=O)C2=C(C1)OC(=O)C2(NC(=O)c1cccs1)C(F)(F)F (stereo not given)	43%	-22%	10%	9%	-5%[12.7 µM]
Cc1cc(NS(=O)(=O)c2ccccc2)c(C)c(Cl)c1O	?	?	2%	8%	28µM*
